Source: PubChem (National Center for Advancing Translational Sciences (NCATS))
Only some compounds are listed: those with a hit (about 3.9% of all), similar ones and a draw of the others.
HepG2 viability: counter-screen for TGF-b inhibitors: cytotoxicity in HepG2 cells; Potency, µM (series often up to 46.1 µM), without a hit: at the highest dose activity change, negative = cytotoxicity, usual class: cytotoxic; HepG2 CAGA-GFP viability, ATP luminescence, 18 h; AID 588856; 0.76% of 410,000 active
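HepG2 CAGA-GFP cells (1000/well, DMEM with 1% FBS) received compound, then TGF-beta at 500 pg/mL final, and were incubated 18 hours at 37 degrees C. Viability was read by CellTiter-Glo luminescence. Media-only wells were set as complete cell-killing and DMSO as no toxicity.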
ATXN2 expr inh: inhibitors of ATXN2 expression. HEK-293 ATXN2-luciferase reporter, luminescence, 24 h. Potency, µM (doses to about 57 µM), without a hit: top-dose activity change, negative = inhibition, hits mostly inhibitors. 0.72% of 360,000 active. AID 1745845; note: % is set by controls: 0 for no effect and ±100 for the full control effect; nearly all actives have a fitted effect of over 55% in size
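qHTS (up to 57 uM final) was run with 24 h compound exposure of reporter cells at 37 °C. Each well was multiplexed: SteadyGlo luminescence measured ATXN2-luciferase expression after a fluorogenic Gly-Phe-AFC viability readout (25 uM final).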
TGFb SMAD3 inh: blocks TGF-b signaling; HepG2 CAGA-GFP TGF-b/SMAD3 reporter, GFP fluorescence, 18 h; TGF-beta stimulated, 500 pg/mL final; Potency, µM (top dose mostly 46.1 µM), without a hit: at the top dose activity, negative = inhibition, hits mostly inhibitors; 1.2% of 410,000 active; AID 588855; note: % is set by controls: 0 for no effect and ±100 for the full control effect; nearly all actives have a fitted effect of over 65% in size
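Inhibition was scored as loss of TGF-beta-induced (500 pg/mL final, 18 hours, 37 degrees C) GFP in HEPG2 cells carrying a CAGA-GFP reporter, in DMEM with 1% FBS. Well GFP was summed per cell; Activity was normalised to unstimulated and stimulated DMSO wells, then concentration-response fitting.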
ATXN viability: cell viability loss in ATXN counter-screen; 0.49% of 400,000 active; Potency, µM (doses to about 56.7 µM), actives largely listed as cytotoxic; AID 651635; S2 cells (HEK-293 line with an ATXN2-luciferase reporter) viability, CellTiter-Fluor protease fluorescence, 24 h; note: nearly all actives have a fitted effect of over 40% in size
HT1080 IDH1KD tx: HT-1080 IDH1 knockdown cell toxicity (counter line); AID 686971; Potency, µM (highest dose often 46.1 µM), for inactives: at the top dose activity, negative = toxicity, usual class: cytotoxic; HT-1080 IDH1 knockdown viability, ATP luminescence, 48 h; 2% of 360,000 active;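 note: 0% = DMSO wells and -100% = cell-free medium wells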
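IDH1KD HT-1080 cells, 750/well, RPMI + 5% FBS; compound pinned after 2 h settling; 48 h, 37 °C; CellTiter-Glo luminescence; % activity normalised to DMSO and no-cell wells; curves fitted, classed by r2 and efficacy.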
HT1080-NT tox: kills 2HG-producing HT-1080-NT fibrosarcoma cells. HT-1080-NT fibrosarcoma viability, CellTiter-Glo ATP luminescence, 48 h. Potency, µM (titrated, usually from 46.1 µM), for the others: top-dose activity, negative = less viability, actives largely listed as cytotoxic. 1.6% of 360,000 active. AID 686970;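 note: NT is the 2HG producing partner of a matched IDH1 knockdown line; 0% = DMSO-treated cells and -100% = media-only wells without cells; nearly all actives have a fitted effect of over 55% in size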
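Luminescent CellTiter-Glo readout after 48 hours of compound exposure at 37 degrees C defined viability of HT-1080-NT cells. Activity was normalized to DMSO wells and cell-free media wells; concentration-response curves were fitted and assigned curve classes.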
* marks the source's active call; other numbers are inactive results; i = inactive; ? = inconclusive; . = not tested or not shown; ! = not confirmed by another sample. Calls come from the whole dose curve; as a rule, active = well fitted curve in the direction sought with a large enough effect; inconclusive = small, poorly fitted or top-dose-only effect, or another doubt; inactive = no such curve, though single readings can be large; an effect the other way counts as inactive or inconclusive. Potency is the fitted concentration of half-maximal effect.

SMILES | HepG2 viability | ATXN2 expr inh | TGFb SMAD3 inh | ATXN viability | HT1080 IDH1KD tx | HT1080-NT tox
Cc1cc(C)n(-c2nc(NCCCN(C)C)c3c4c(sc3n2)CCCC4)n1 | -191.1% | 22.4µM* | ? | . | ? | 14.6µM*
CCc1ccccc1NC(=O)c1nnn(Cc2ccc(Cl)cc2)c1N | -3.3% | -22.7% | ? | i | . | .
CCc1cc2c(=O)n(Cc3ccco3)c(SCC(=O)NCC3CCCO3)nc2s1 (stereo not given) | -19.1% | -20.7% | -10.4% | i | -7.3% | -29.8%
CCOc1cc(C(=O)N/N=C/C(Br)=C/c2ccccc2)cc(OCC)c1OCC | -16.4% | -22.9% | ? | ? | 2.06µM* | 3.66µM*
Cc1nc2ccccn2c1-c1csc(Nc2ccc(C(=O)O)cc2)n1 | 2.5% | 1.8% | 0.0% | i | 3.26µM* | 2.06µM*
CCCCN1CC(c2nc3ccccc3n2CCCCOc2cccc(C)c2C)CC1=O (stereo not given) | 11.2µM* | ? | ? | ? | . | .
Cc1cccc(NC(=O)c2nc[nH]c2C(=O)N[C@@H](C)c2ccccc2)c1 | -45.1% | ? | ? | . | 14.6µM* | ?
Cc1ccc(SC(=O)c2c(C)noc2-c2cc(C)on2)cc1 | -60.5% | 2.8% | 17.8µM* | i | ? | -18.0%
CC(=O)N1CCc2c(sc3c2c(=O)n(-c2ccccc2)c(=O)n3Cc2cccc(C(F)(F)F)c2)C1 | -60.9% | ? | ? | i | . | .
O=C(c1ccc2c(c1)OCO2)C1CCCN(C2CCN(CCc3ccccc3)CC2)C1 (stereo not given) | -32.1% | -37.3% | -24.8% | i | 23.1µM* | 10.3µM*
COc1cc(=O)n2c(c1C(=O)NC(C)c1ccco1)CCN(Cc1ccccc1Cl)CC2 (stereo not given) | . | . | . | i | . | .
Cc1cc(C)cc(NC(=O)CN2C(=O)COc3ccc(S(=O)(=O)Nc4ccccc4)cc32)c1 | -32.5% | -37.0% | ? | ? | . | .
Nc1c(-c2nc(-c3ccccc3)cs2)c2ccccn2c1C(=O)c1ccc2c(c1)OCO2 | -10.7% | 11.8% | 6.8% | i | . | .
CC(=O)N1N=C(c2ccco2)CC1c1cccs1 (stereo not given) | 0.9% | 7.8% | 6.2% | i | 7.8% | 0.0%
CC(=O)Nc1ccc(N/C(N)=N/c2nc(C)cc(C)n2)cc1 | 0.0% | 12.7% | 9.9% | i | -18.7% | -10.2%
Cc1cc(N)n2ncc(-c3ccc(Cl)cc3)c2n1 | -45.4% | 73.8% | 2.0% | i | ? | ?
COC(=O)[C@]12CCC(C)(C)C[C@@H]1[C@@H]1C(=O)C=C3[C@@]4(C)C=C(C#N)C(=O)C(C)(C)[C@@H]4CC[C@@]3(C)[C@]1(C)CC2 | . | 1.72µM* | . | 2.51µM* | . | .
O=C(Nc1ccc(F)cc1)Nc1sccc1-c1nc2ccccc2s1 | -1.6% | -20.4% | -18.8% | ? | 18.4µM* | 16.4µM*
COc1ccc(NC(=O)Cn2c(=O)n(C(C)C)c(=O)c3oc4ccccc4c32)cc1Cl | -4.9% | . | ? | . | . | .
COC(=O)C(Nc1ccccc1Cl)(c1cc(C)c(O)c(C)c1)C(F)(F)F (stereo not given) | 15.8µM* | ? | 10µM* | i | ? | ?
O=S1(=O)C2CC3CCC2(CN1Cc1ccccc1)O3 (stereo not given) | 9.6% | . | -9.2% | . | . | .
O=C(C1CCCCC1)N1CCC(c2nc3c(nnn3Cc3ccccc3Cl)c(=O)[nH]2)CC1 | 2.2% | -2.1% | 4.5% | i | -0.7% | -8.8%
Cc1ccc2nc3c(cc(C(N)=S)c(=N)n3CCCOC(C)C)c(=O)n2c1 | -39.6% | -29.1% | 25.4% | . | 11.2µM* | ?
Cc1c(C=O)c(C=O)c(C)n1Cc1ccccc1 | -69.7% | ? | -14.4% | . | 4.11µM* | 8.2µM*
O=C(NCc1cccnc1)c1ccc(COc2ccc(Cl)cc2)cc1 | -22.3% | . | -17.4% | i | ? | -20.7%
SMILES | HepG2 viability | ATXN2 expr inh | TGFb SMAD3 inh | ATXN viability | HT1080 IDH1KD tx | HT1080-NT tox
O=C(CSc1c(Cl)cccc1Cl)N1CCC(c2nc3ccccc3s2)CC1 | -2.2% | -29.8% | -11.8% | i | -26.7% | -18.7%
CCc1cccc(C)c1Nc1c(-c2ccc(F)cc2)nc2sccn12 | -34.5% | . | ? | . | . | .
Cn1c2ccccc2c2cc(C(=O)NNC(=O)CCl)sc21 | -28.1% | ? | -20.8% | . | 20.6µM* | ?
CC(=O)Nc1ccc(NC(=O)c2csc([C@H]3C[C@H](O)[C@@H](CO)O3)n2)cc1 | -6.2% | 8.1% | 1.9% | i | ? | 22.8%
CC(Nc1ncnc2sccc12)c1ccccc1 (stereo not given) | -8.5% | -19.3% | -12.5% | ? | -23.0% | 10.3µM*
COc1ccc2cc(CNCc3ccccc3Cl)c(N3CCCC(CO)C3)nc2c1 (stereo not given) | . | . | . | i | . | .
Nc1ccn([C@@H]2O[C@H](CO)[C@@H](O)[C@@H]2O)c(=O)n1 | -4.3% | ? | 21.7% | i | ? | -7.9%
Cc1ccc(NC(=O)CSc2n[nH]c(-c3ccc(F)cc3)n2)cc1F | -41.5% | . | 11.2µM* | . | . | .
Cc1ccc(C)c(-c2ccc(=O)n(Cc3ccc(F)cc3Cl)n2)c1 | -20.5% | -20.1% | 12.6µM* | ? | -22.7% | -13.0%
CCN(CC)CCN(C(=O)/C=C/c1cccs1)c1nc2ccc(F)cc2s1 | -40.2% | . | ? | i | -9.6% | -20.6%
CC(=O)c1c(C)[nH]c(C(=O)OCC(=O)Nc2ccc(Cl)cc2[N+](=O)[O-])c1C | -43.3% | -15.7% | -14.9% | i | -27.4% | 18.4µM*
CCn1cc([N+](=O)[O-])c(C(=O)N2N=C(c3ccc4ccccc4c3)CC2c2ccccc2O)n1 (stereo not given) | -75.4% | ? | 14.1µM* | ? | 20.6µM* | 23.1µM*
COc1cc(=O)n2c(c1C(=O)NCc1ccc3c(c1)OCO3)CCN(C(=O)c1ccccc1F)CC2 | . | . | . | i | . | .
CC(C)[N+](C)(C)CC(O)COc1cccc2ccccc12 (stereo not given) | . | -4.4% | . | i | . | .
O=C(CCl)NCCCN(C(=O)C(Cl)Cl)c1ccc([N+](=O)[O-])cc1 | 12.6µM* | . | ? | 31.6µM* | ? | ?
CCCCCCCCCNC(=O)[C@H](NC(=O)COc1ccccc1)[C@@H]1NC(C(=O)OC)C(C)(C)S1 (stereo not given in full) | -6.2% | 9.4% | 11.2µM* | ? | -7.6% | -4.7%
